Calls of active or inactive are those of the source. No rule for the calls is given here.

This experiment concerns Aerobactin synthetase IucA (Klebsiella pneumoniae, hypervirulent). Kind of experiment: biochemical IucA inhibition screen of LOPAC library by absorbance (AID 1346212).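 Also: 100% = no compound wells and 0% = no enzyme wells.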 As to conditions: IucA enzyme assay, absorbance (OD) readout; stronger effect = lower value;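 tested at 8 µM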.
Regarding `Nc1c2c(nc3ccccc13)CCCC2O` (centres undefined), the remaining activity (usually the signal under treatment as a percentage of the control signal) was 101% (inactive).
The same measure for `C[C@H]1c2cccc(O)c2C(O)=C2C(=O)[C@]3(O)C(O)=C(C(N)=O)C(=O)[C@@H](N(C)C)[C@@H]3[C@@H](O)[C@@H]21`: 104% (inactive); for `O=C(O)c1cc(=O)c2ccc(Cl)cc2[nH]1`: 85.9% (inactive); for `CCN(CC)CCCC(C)Nc1ccnc2cc(Cl)ccc12` (centres undefined): 122% (inactive).
Turning to `C[N+]1(CCCCC[N+]2(C)CCCC2)CCCC1`, the remaining activity was 119% (inactive).
The result for `NCCCC(=O)O` reads 123% (inactive).
In the case of `Oc1cc(O)c2c(c1)O[C@H](c1ccc(O)c(O)c1)[C@@H](O)C2`, the remaining activity is 106% (inactive).
Consider `O=C(O)c1cc(=O)c2ccccc2[nH]1`, for which the remaining activity is 109% (inactive).
The same measure for `CC(C[N+](C)(C)C)OC(N)=O` (centres undefined): 114% (inactive).
